Source: PubChem
BJeLR viability: MLPCN primary cell-based screen for lethality selective to Ras in HRASV12 cells | AID 1554, 2009 | hit rate 0.17% among 300,000 | BJeLR (HRASV12) viability, CellTiter-Glo ATP luminescence, 48 h | inhibition, % (concentration not given with the values); in the data active = inhibition above about 50%
PfHsp40 yeast: rescue of yeast from PfHsp40 toxicity, primary screen, S. cerevisiae, ATP luminescence | AID 504582, 2011 | S. cerevisiae expressing PfHsp40, growth rescue | growth rescue, % at 12.5 µM | hit rate 0.68% among 340,000; in the data active = growth rescue above about 28%, passing the limit was not always enough;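 also: yeast W303a lacking pdr1 and pdr3 grown in galactose medium; growth measured after three days at 30 °C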
PrP 5UTR inh: inhibition of PrP 5' UTR reporter expression; cell-based PrP 5' UTR mRNA reporter, plate reader; inhibition, % (test concentration not listed); hit rate 0.35% among 340,000; in the data active = inhibition above about 52%; also: 0 = median of the neutral control wells
VHR inh abs: VHR1 phosphatase inhibitors, primary screen, biochemical, absorbance, uHTS; hit rate 0.52% among 290,000; recombinant VHR phosphatase, pNPP absorbance; Dual specificity protein phosphatase 3 (Homo sapiens), P51452; inhibition, % at 13.3 µM; in the data active = inhibition above about 50%
Target sequence (P51452 whole entry, looked up): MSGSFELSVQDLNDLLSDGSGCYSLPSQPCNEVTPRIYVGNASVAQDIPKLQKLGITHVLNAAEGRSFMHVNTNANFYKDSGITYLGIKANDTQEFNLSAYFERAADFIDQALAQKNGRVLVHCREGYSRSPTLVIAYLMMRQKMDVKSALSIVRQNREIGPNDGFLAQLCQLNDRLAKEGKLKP
PrPC surface inh: inhibitors of human cell surface prion protein PrPC, primary screen, cell-based, TR-FRET | TR-FRET read-out | hit rate 0.43% among 370,000 | inhibition, % at 13.8 µM | Major prion protein (Homo sapiens), P04156 | AID 720596, 2013; in the data active = inhibition above about 24%; also: 0% = median of the test wells and 100% = reference compound wells
MazEF act: activators of E. coli MazEF toxin-antitoxin RNase, primary screen, biochemical, fluorescence, uHTS; Endoribonuclease toxin MazF (Escherichia coli (strain K12)), P0AE70; activation, % at 20 µM; hit rate 0.32% among 350,000; FAM/BHQ RNA-DNA oligo cleavage fluorescence, 5 h; AID 504720, 2011; in the data active = activation above about 50%
Target sequence (P0AE70 whole entry, looked up): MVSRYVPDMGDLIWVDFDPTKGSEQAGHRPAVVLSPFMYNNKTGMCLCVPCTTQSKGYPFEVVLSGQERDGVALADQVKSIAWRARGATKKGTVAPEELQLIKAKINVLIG
An asterisk follows results filed as active; nt = no result shown. Only some compounds are listed: those with a hit (about 2.1% of all), similar ones and a draw of the others.

SMILES	BJeLR viability	PfHsp40 yeast	PrP 5UTR inh	VHR inh abs	PrPC surface inh	MazEF act
Oc1ccccc1-c1cc(-c2ccc(F)cc2)n[nH]1	-7	170*	-66	14	-3	7
Oc1ccc2ccccc2c1/C=N/Nc1nnc(-c2ncc[nH]2)c2ccccc12	28	0	32	15	-3	65*
Cc1ccc(S(=O)(=O)N(C(=O)c2ccncc2)c2ccc(OC(=O)c3ccncc3)cc2)cc1	-14	372*	-17	-7	6	7
CCCNC(=O)c1ccc2c(=O)c(O)c(-c3ccc(F)cc3)[nH]c2c1	-13	199*	-4	26	nt	2
COc1ccc(C(=O)NCC(c2ccccc2)N2CCCC2)cc1S(=O)(=O)N1CCOCC1 (stereo not drawn)	nt	0	9	nt	1	7
COc1cccc(CN(C)C(=O)c2cccc(OCc3ccccc3)c2)c1	3	-1	-15	-12	0	-4
Fc1ccc(Nc2nnc(C(F)(F)F)s2)cc1Cl	18	149*	-29	32	5	9
CCCn1c2ccccc2c2cn[nH]c(=O)c21	-7	2	-4	59*	15	8
COc1ccc(NC(=O)C(=O)N/N=C(\C)CC(=O)Nc2cc(C)ccn2)c(OC)c1	-1	-1	-18	9	2	1
O=c1oc2ccc3ccccc3c2cc1-c1nc2ccccc2o1	3	0	-21	nt	-2	329*
O=C(O)c1cccc(CN2C(=O)c3ccccc3C2=O)c1	-1	-2	-12	-22	8	-11
O=C(COC(=O)c1ccc([N+](=O)[O-])o1)NC1CCCc2ccccc21 (stereo not drawn)	nt	262*	-21	nt	-37	4
Cc1nc(Nc2ccc(Cl)c(Cl)c2)sc1C(=O)Nc1ccccc1	8	103*	-20	-4	19	10
CC1=CC(=O)Nc2ccccc2S1	nt	-1	-9	nt	15	6
Cc1ccc(S(=O)(=O)Cc2ccc(C(=O)N3CCc4ccccc4C3)o2)cc1	-2	1	-8	54*	-1	-1
CCOC(=O)N1CC=C2C(C#N)=C(N)C(C#N)(C#N)[C@H](c3cccs3)C2C1 (stereo partly drawn)	-2	1	-5	31	-3	-2
CCC(=O)Nc1ccc2c(c1)Cc1cc([N+](=O)[O-])ccc1-2	nt	-1	-31	nt	-24	58*
CCCCN1CCc2c(c3ccccc3n2Cc2ccccc2)C1	8	0	6	6	-1	-13
CC1(C(=O)NS(=O)(=O)c2ccccc2Cl)CCN1C(=O)Cc1cccc2ccccc12 (stereo not drawn)	nt	nt	nt	nt	-1	nt
CNC(=O)CSc1nnc(-c2ccncc2)n1Cc1ccccc1	17	0	-18	19	-1	8
CCOc1ccc(NC(=O)CNC(=O)c2nn(-c3ccc(OC)cc3)c(=O)c3ccccc23)cc1	-4	0	-21	12	0	73*
O=C(Nc1cc(C(F)(F)F)ccc1N1CCCCC1)C1=COCCO1	nt	nt	nt	nt	-8	-8
Cc1cccc(-n2nnc(C(=O)NC3CCCc4ccccc43)c2N)c1 (stereo not drawn)	-2	20	-17	52*	15	-5
COc1ccc(-c2cc(-c3ccccc3)n[nH]2)c(O)c1	-1	80*	-63	15	0	1
CCOC(=O)N1CCN(S(=O)(=O)c2ccc(C(=O)NNc3nc4cc(C)cc(C)c4s3)cc2)CC1	11	323*	1	0	nt	10
SMILES	BJeLR viability	PfHsp40 yeast	PrP 5UTR inh	VHR inh abs	PrPC surface inh	MazEF act
CN1CCN(NC(=O)NC2CCCCC2)CC1	2	-1	-18	14	4	4
COc1ccc(NC(=O)Cc2nnc(SCC(=O)Nc3nccs3)n2C)cc1	-1	0	-3	40	-2	-10
C/C(=N\NC(=O)c1c([N+](=O)[O-])c(C)nn1C)c1ccc(NC(=O)C2CCCC2)cc1	42	-1	67*	18	4	3
O=C(CSc1ccc(-c2ccccn2)nn1)NCc1ccccc1	-40	270*	-19	-3	1	1
CS(=O)(=O)c1nc(S(=O)(=O)c2ccc(Cl)cc2)c(N2CCC(C(N)=O)CC2)s1	-7	0	6	-5	6	5
CC(C)(C)C(=O)C(Oc1ccc(Cl)cc1)n1cncn1 (stereo not drawn)	nt	397*	-22	nt	4	2
